# Test results taken from PubChem BioAssay AID651640 (Broad Institute, 2012).
# Screen size: about 350,000 compounds; about 6,000 (1.7%) were called active. Roughly 5% stayed inconclusive and do not appear here. This is one part of a sample in which actives are shown more often than they occur. Cut-off read from the data, not from the text of the source: active = CPE inhibition above about 20% (passing the limit was not always enough); inconclusive = no clear call, values can overlap the other calls; tested in BHK-21 cells.
# Assay: inhibitors of DENV2 cytopathic effect, primary screen, cell-based, plate reader, single concentration (AID 651640);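 note: 0% = median of neutral control wells and 100% = median of positive control wells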
# Details: DENV2-infected cells, cytopathic effect rescue, at 9.99 µM, hits give high values
row,SMILES,CPE inhibition
1,COCC(=O)N1CC2(C1)[C@@H](c1ccc(-c3cccc(F)c3)cc1)[C@@H](CO)N2C(=O)COC,-4.52% (inactive)
2,COc1ccc2c3c([nH]c2c1)[C@@H](CO)N(Cc1cccc(F)c1)CC31CN(CC2CC2)C1,2.63% (inactive)
3,CCCNC(=O)N1C[C@@H](O)COC[C@@H]2O[C@H](CC(=O)N3CCN(C)CC3)CC[C@H]21,0.94% (inactive)
4,CCC(=O)N(C)C[C@@H]1Oc2cc(C#C[C@H](C)O)ccc2S(=O)(=O)N([C@@H](C)CO)C[C@H]1C,-5.73% (inactive)
5,Cc1ccc(S(=O)(=O)N(C)C[C@@H]2Oc3ccc(NC(=O)c4ccncc4)cc3CC(=O)N([C@H](C)CO)C[C@H]2C)cc1,20.7% (active)
6,CO[C@@H]1CN(C)C(=O)c2cc(NC(=O)c3cc(C)on3)ccc2OC[C@@H](C)N(C(C)=O)C[C@@H]1C,5.53% (inactive)
7,O=C(O)C[C@@H]1CC[C@H](NC(=O)CCN2CCCCC2)[C@H](CO)O1,20.1% (active)
8,CO[C@H]1CN(C)C(=O)c2ccc(NC(=O)c3nc4ccccc4s3)cc2OC[C@H](C)N(Cc2cccnc2)C[C@@H]1C,3.73% (inactive)
9,C[C@@H]1CCCCO[C@H](CN(C)S(=O)(=O)c2cn(C)cn2)[C@@H](C)CN([C@@H](C)CO)C(=O)c2cc(NC(=O)c3ccncc3)ccc2O1,1.9% (inactive)
10,C[C@@H]1CCCCO[C@@H](CN(C)C(=O)Cc2ccccc2)[C@@H](C)CN([C@@H](C)CO)C(=O)c2cc(NC(=O)c3ccccc3)ccc2O1,-1.37% (inactive)
11,O=C(N[C@H]1CC[C@@H](CCNS(=O)(=O)Cc2ccccc2)O[C@H]1CO)c1ccccc1F,5.12% (inactive)
12,C[C@@H]1CN([C@@H](C)CO)C(=O)c2cc(-c3cncnc3)cnc2O[C@@H]1CN(C)C(=O)c1ccccc1F,16.7% (inactive)
13,O=C(Nc1ccc(-c2ccccc2)cc1)[C@@H]1[C@@H](CO)[C@@H]2Cn3c(cccc3=O)[C@H]1N2Cc1ccncc1,-0.731% (inactive)
14,CC(Oc1cccc(Cl)c1)C(=O)Nc1ccc(S(=O)(=O)Nc2ncccn2)cc1 (stereo not drawn),2.3% (inactive)
15,COC(=O)[C@]12CCCCC=C1N(Cc1ccc(Cl)cc1Cl)C(=O)[C@H](CC(=O)NCc1cccc3ccccc13)C2,-2.75% (inactive)
16,CC1C(=O)N(Cc2cn(Cc3ccco3)nn2)CCS(=O)(=O)N1Cc1ccc(-c2cccc(CO)c2)cc1 (stereo not drawn),-5.64% (inactive)
17,C[C@H](CO)N1C[C@H](C)[C@H](CN(C)C(=O)NC2CCCCC2)Oc2c(NC(=O)C3CC3)cccc2C1=O,20.6% (active)
18,O=C(C[C@@H]1C=C[C@@H](NS(=O)(=O)c2ccc(F)cc2)[C@@H](CO)O1)NCCN1CCCCC1,-0.229% (inactive)
19,COc1ccc(S(=O)(=O)Nc2cccc3c2O[C@@H](CN(C)C(=O)Nc2cccc4ccccc24)[C@H](C)CN([C@@H](C)CO)C3=O)cc1,-9.92% (inactive)
20,C[C@H](CO)N1C[C@H](C)[C@H](CN(C)S(=O)(=O)c2ccc(C#N)cc2)Oc2ncc(-c3cccc(F)c3)cc2C1=O,2.2% (inactive)
21,O=C(COc1ccccc1)Nc1ccc(C(=O)N2CCCC2)cc1,-2.25% (inactive)
22,COc1ccc(NC(=O)Nc2ccc3c(c2)CC(=O)N([C@@H](C)CO)C[C@@H](C)[C@@H](CN(C)Cc2ccc(C(F)(F)F)cc2)O3)cc1,-24.3% (inactive)
23,C[C@@H]1CN([C@H](C)CO)C(=O)c2cccc(NC(=O)NC3CCCCC3)c2O[C@H]1CN(C)Cc1ccc(C(F)(F)F)cc1,0.691% (inactive)
24,O=C(C[C@@H]1CC[C@H](NC(=O)C2CCOCC2)[C@@H](CO)O1)Nc1ccccc1,6.72% (inactive)

row,SMILES,CPE inhibition
1,Cc1cccn2c(CN(C)C3CCCc4ccccc43)c(C(=O)N3CCOCC3)nc12 (stereo not drawn),-1.26% (inactive)
2,CN(C)CC#Cc1ccc([C@H]2[C@@H](CO)N(C(=O)C3CCC3)[C@H]2C#N)cc1,87.1% (active)
3,CCNC(=O)[C@H]1[C@H](CO)[C@H]2Cn3c(cccc3=O)[C@@H]1N2Cc1cc(F)ccc1F,-7.97% (inactive)
4,C[C@H](CO)N1C[C@H](C)[C@@H](CN(C)Cc2ccc(C(=O)O)cc2)OCCCC[C@H](C)Oc2ccc(NC(=O)c3ccccc3)cc2C1=O,-2.18% (inactive)
5,C[C@H]1CN([C@@H](C)CO)C(=O)c2cccc(NC(=O)CCCCCC(=O)Nc3ccccc3N)c2O[C@@H]1CN(C)CC1CCCCC1,1.77% (inactive)
6,Cc1noc(C)c1NC(=O)Nc1ccc2c(c1)C(=O)N([C@H](C)CO)C[C@H](C)[C@H](CN(C)Cc1ccc(-c3ccccc3)cc1)O2,5.27% (inactive)
7,O=C(C[C@@H]1CC[C@@H]2[C@H](COC[C@@H](O)CN2S(=O)(=O)c2ccccc2)O1)NCC1CCCCC1,-12.1% (inactive)
8,COCC(=O)Nc1ccc2c(c1)C(=O)N(C)C[C@@H](OC)[C@H](C)CN(C(=O)c1cccnc1)[C@H](C)CO2,7.26% (inactive)
9,C[C@@H]1CN([C@H](C)CO)C(=O)c2cc(C#CC3(O)CCCC3)cnc2O[C@H]1CN(C)C(=O)C1CCC1,35.8% (active)
10,CN(C)C(=O)c1cccc(-c2ccc(C3[C@H]4CNC[C@@H]3N4C(=O)Nc3ccccc3F)cc2)c1 (stereo partly drawn),23.3% (active)
11,CCOc1ncccc1C(=O)NNC(=O)c1cccc(S(=O)(=O)Nc2ccccc2OC)c1,23.7% (active)
12,C[C@@H]1CN([C@H](C)CO)C(=O)c2cc(NS(=O)(=O)c3ccc(F)cc3)ccc2O[C@H]1CN(C)Cc1ccncc1,-0.549% (inactive)
13,C[C@@H]1CN([C@@H](C)CO)C(=O)c2c(c3ccccc3n2C)-c2ccccc2CO[C@H]1CN(C)Cc1cccc(C(=O)O)c1,8.1% (inactive)
14,Cc1noc(C)c1NC(=O)Nc1ccc2c(c1)C(=O)N([C@@H](C)CO)C[C@H](C)[C@H](CN(C)Cc1ccc(-c3ccccc3)cc1)O2,-1.16% (inactive)
15,C[C@@H]1CN([C@H](C)CO)C(=O)c2cc(NC(=O)NC3CCCCC3)ccc2O[C@H]1CN(C)S(C)(=O)=O,2.68% (inactive)
16,CC(C)C#Cc1ccc([C@H]2[C@H](CO)N3CCCCN(C(=O)c4ccc(F)cc4)C[C@@H]23)cc1,10.5% (inactive)
17,CN1c2ccc(-c3ccc(F)cc3)cc2[C@@H]2[C@@H](CCN2S(=O)(=O)c2ccc(F)cc2)[C@@H]1CO,-22.1% (inactive)
18,Cc1noc(C)c1S(=O)(=O)N(C)C[C@@H]1OCCCC[C@H](C)Oc2ccc(NC(=O)NC(C)C)cc2C(=O)N([C@H](C)CO)C[C@@H]1C,51.8% (active)
19,Cc1noc(C)c1NC(=O)Nc1ccc2c(c1)C(=O)N([C@H](C)CO)C[C@@H](C)[C@@H](CN(C)Cc1ccccc1)O2,33.6% (active)
20,C[C@H]1CN([C@@H](C)CO)C(=O)c2cccc(NC(=O)NC3CCCCC3)c2O[C@H]1CN(C)CC1CCCCC1,30.3% (active)
21,COCC#Cc1cnc2c(c1)C(=O)N([C@H](C)CO)C[C@H](C)[C@H](CN(C)C(=O)Cc1cccnc1)O2,-4.96% (inactive)
22,O=C(Cc1ccccc1)N1C[C@@H]2[C@H](c3ccccc31)[C@@H](CO)N2C(=O)C1CC1,-0.201% (inactive)
23,CCC(=O)N1C[C@H](C)[C@H](OC)CN(C)C(=O)c2ccc(NS(C)(=O)=O)cc2OC[C@H]1C,-1.33% (inactive)
24,CC=Cc1ccc2n(c1=O)C[C@@H]1[C@@H](CO)[C@H](C(=O)NCCc3ccccc3)N(C(C)=O)[C@H]21 (mixture of isomers),-2.04% (inactive)
